Assay results taken from PubChem BioAssay AID1159580 (chemical genetic matrix, 2015).
Screen size: about 5,500 compounds; about 2,000 (36%) were called active. About 18% were inconclusive and are not listed. Rule as the data show it: active = normalized growth mostly below about 0.91 (no sharp cut-off); inconclusive = no clear call, values can overlap the other calls; inactive = mostly above about 0.92. The list shows a part of the results.

Test: chemical genetic growth profiling, strain panel (AID 1159580);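 also: tested at 20 µM; growth read once vehicle control cultures reached saturation at 30 °C; 1 = growth at the plate median or of vehicle wells; lower values mean less growth of the strain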
Conditions: growth OD
[1] = S. cerevisiae deletion strains, locus YAL013W, strain DEP1, hits give low values
[2] = S. cerevisiae deletion strains, locus YBR229C, strain ROT2, hits give low values
[3] = S. cerevisiae deletion strains, locus YCL061C, strain MRC1, hits give low values
[4] = S. cerevisiae deletion strains, locus YDL101C, strain DUN1, hits give low values
[5] = S. cerevisiae deletion strains, locus YDR150W, strain NUM1, hits give low values
[6] = S. cerevisiae deletion strains, locus YEL061C, strain CIN8, hits give low values
[7] = S. cerevisiae deletion strains, locus YGR078C, strain PAC10, hits give low values
[8] = S. cerevisiae deletion strains, locus YGR229C, strain SMI1, hits give low values
[9] = S. cerevisiae deletion strains, locus YHR030C, strain SLT2, hits give low values
[10] = S. cerevisiae deletion strains, locus YHR087W, strain rtc3, hits give low values
[11] = S. cerevisiae deletion strains, locus YJR043C, strain POL32, hits give low values
[12] = S. cerevisiae deletion strains, locus YJR075W, strain HOC1, hits give low values
[13] = S. cerevisiae deletion strains, locus YKL190W, strain CNB1, hits give low values
[14] = S. cerevisiae deletion strains, locus YLR039C, strain RIC1, hits give low values
[15] = S. cerevisiae deletion strains, locus YLR058C, strain SHM2 (second series), hits give low values
[16] = S. cerevisiae deletion strains, locus YLR085C, strain ARP6, hits give low values
[17] = S. cerevisiae deletion strains, locus YLR262C, strain YPT6, hits give low values
[18] = S. cerevisiae deletion strains, locus YML094W, strain GIM5, hits give low values
[19] = S. cerevisiae deletion strains, locus YMR219W, strain ESC1, hits give low values
[20] = S. cerevisiae deletion strains, locus YMR263W, strain SAP30, hits give low values
[21] = S. cerevisiae deletion strains, locus YNL128W, strain TEP1, hits give low values
[22] = S. cerevisiae deletion strains, locus YNL153C, strain GIM3, hits give low values
[23] = S. cerevisiae deletion strains, locus YNL298W, strain CLA4 (second series), hits give low values
[24] = S. cerevisiae deletion strains, locus YNL322C, strain KRE1, hits give low values
[25] = S. cerevisiae deletion strains, locus YNR030W, strain Alg12, hits give low values
[26] = S. cerevisiae deletion strains, locus YPL055C, strain LGE1, hits give low values
[27] = S. cerevisiae deletion strains, locus YPL241C, strain CIN2, hits give low values
[28] = S. cerevisiae deletion strains, locus YPR135W, strain CTF4, hits give low values

Measured: normalized growth

c1ccc(-c2csc(-c3ccncc3)n2)cc1
active: [1] 0.916 | [9] 0.22 | [13] 0.894 | [14] 0.371 | [16] 0.535 | [17] 0.384 | [18] 0.814 | [23] 0.829 | S. cerevisiae deletion strains, locus YOL006C, strain TOP1, hits give low values 0.379 | [27] 0.8 | [28] 0.515
inactive: [2] 0.979 | [3] 0.944 | [4] 0.967 | [5] 0.934 | [6] 0.914 | [7] 0.974 | [8] 0.958 | [10] 0.981 | S. cerevisiae deletion strains, locus YJL187C, strain SWE1, hits give low values 1.03 | [11] 0.974 | [12] 0.987 | [15] 0.972 | [19] 0.971 | [20] 0.946 | S. cerevisiae deletion strains, locus YMR307W, strain GAS1, hits give low values 0.737 | [21] 0.937 | [22] 0.964 | [24] 0.989 | [25] 0.901 | [26] 0.832

c1ccc(-c2nc(-c3cccs3)cs2)cc1
active: [1] 0.916 | [2] 0.877 | [3] 0.895 | [6] 0.838 | [7] 0.88 | [9] 0.166 | [10] 0.744 | [12] 0.707 | [14] 0.273 | [15] 0.859 | [16] 0.408 | [17] 0.274 | [18] 0.866 | [19] 0.919 | [23] 0.714 | [24] 0.914 | [25] 0.693 | [26] 0.768 | [27] 0.813 | [28] 0.341
inactive: [4] 0.988 | [5] 0.939 | [11] 0.973 | [20] 0.931 | [22] 0.983

Brc1ccc(-c2csc(-c3ccncc3)n2)cc1
active: [4] 0.888 | S. cerevisiae deletion strains, locus YDR052C, strain DBF4, hits give low values 0.892 | S. cerevisiae deletion strains, locus YDR054C, strain cdc34, hits give low values 0.862 | S. cerevisiae deletion strains, locus YDR226W, strain ADK1, hits give low values 0.895 | S. cerevisiae deletion strains, locus YER133W, strain GLC7, hits give low values 0.683 | S. cerevisiae deletion strains, locus YFL009W, strain cdc4, hits give low values 0.878 | S. cerevisiae deletion strains, locus YGR040W, strain KSS1, hits give low values 0.59 | S. cerevisiae deletion strains, locus YGR052W, strain FMP48, hits give low values 0.41 | S. cerevisiae deletion strains, locus YGR092W, strain DBF2, hits give low values 0.443 | [9] 0.312 | S. cerevisiae deletion strains, locus YJL095W, strain BCK1, hits give low values 0.149 | S. cerevisiae deletion strains, locus YJR066W, strain TOR1, hits give low values 0.24 | S. cerevisiae deletion strains, locus YKL203C, strain TOR2, hits give low values 0.221 | S. cerevisiae deletion strains, locus YLR113W, strain HOG1, hits give low values 0.315 | S. cerevisiae deletion strains, locus YNL183C, strain NPR1, hits give low values 0.257 | S. cerevisiae deletion strains, locus YNL207W, strain RIO2, hits give low values 0.839 | S. cerevisiae deletion strains, locus YOR119C, strain RIO1, hits give low values 0.306 | S. cerevisiae deletion strains, locus YOR231W, strain MKK1, hits give low values 0.488 | S. cerevisiae deletion strains, locus YPL153C, strain RAD53, hits give low values 0.609 | S. cerevisiae deletion strains, locus YPL204W, strain HRR25, hits give low values 0.64 | S. cerevisiae deletion strains, locus YPL256C, strain CLN2, hits give low values 0.578 | S. cerevisiae deletion strains, strain NNK1, hits give low values 0.875
inactive: S. cerevisiae deletion strains, locus YAR019C, strain CDC15, hits give low values 0.909 | S. cerevisiae deletion strains, locus YBL105C, strain PKC1, hits give low values 0.943 | S. cerevisiae deletion strains, locus YBR135W, strain CKS1, hits give low values 0.904 | S. cerevisiae deletion strains, locus YBR136W, strain MEC1, hits give low values 0.916 | S. cerevisiae deletion strains, locus YBR160W, strain CDC28, hits give low values 0.904 | S. cerevisiae deletion strains, locus YDL017W, strain CDC7, hits give low values 0.923 | S. cerevisiae deletion strains, locus YDL028C, strain MPS1, hits give low values 0.92 | S. cerevisiae deletion strains, locus YDL108W, strain KIN28, hits give low values 0.932 | S. cerevisiae deletion strains, locus YDL132W, strain cdc53, hits give low values 0.94 | S. cerevisiae deletion strains, locus YDL214C, strain PRR2, hits give low values 0.848 | S. cerevisiae deletion strains, locus YDR477W, strain SNF1, hits give low values 0.705 | S. cerevisiae deletion strains, locus YER123W, strain YCK3, hits give low values 0.703 | S. cerevisiae deletion strains, locus YFL029C, strain CAK1, hits give low values 0.911 | S. cerevisiae deletion strains, locus YFR003C, strain YPI1, hits give low values 0.942 | S. cerevisiae deletion strains, locus YFR019W, strain FAB1, hits give low values 0.874 | S. cerevisiae deletion strains, locus YFR028C, strain CDC14, hits give low values 0.895 | S. cerevisiae deletion strains, locus YHR079C, strain IRE1, hits give low values 0.632 | S. cerevisiae deletion strains, locus YHR082C, strain KSP1, hits give low values 0.635 | S. cerevisiae deletion strains, locus YHR205W, strain SCH9, hits give low values 0.622 | S. cerevisiae deletion strains, locus YIL147C, strain SLN1, hits give low values 0.919 | S. cerevisiae deletion strains, locus YJL128C, strain PBS2, hits give low values 0.958 | S. cerevisiae deletion strains, locus YJL157C, strain FAR1, hits give low values 0.847 | S. cerevisiae deletion strains, locus YJR016C, strain ILV3, hits give low values 0.914 | S. cerevisiae deletion strains, locus YJR066W, strain TOR1 (second series), hits give low values 0.797 | S. cerevisiae deletion strains, locus YKL048C, strain ELM1, hits give low values 0.889 | S. cerevisiae deletion strains, locus YKL067W, strain YNK1, hits give low values 0.856 | S. cerevisiae deletion strains, locus YKL101W, strain HSL1, hits give low values 0.889 | S. cerevisiae deletion strains, locus YKL193C, strain SDS22, hits give low values 0.891 | S. cerevisiae deletion strains, locus YLR133W, strain CKI1, hits give low values 0.844 | S. cerevisiae deletion strains, locus YLR403W, strain SFP1, hits give low values 0.689 | S. cerevisiae deletion strains, locus YML070W, strain DAK1, hits give low values 0.77 | S. cerevisiae deletion strains, locus YMR001C, strain CDC5, hits give low values 0.901 | S. cerevisiae deletion strains, locus YMR205C, strain PFK2 (second series), hits give low values 0.854 | S. cerevisiae deletion strains, locus YMR277W, strain FCP1, hits give low values 0.892 | S. cerevisiae deletion strains, locus YNL006W, strain LST8, hits give low values 0.939 | S. cerevisiae deletion strains, locus YNL020C, strain ARK1, hits give low values 0.868 | S. cerevisiae deletion strains, locus YNL161W, strain CBK1, hits give low values 0.908 | S. cerevisiae deletion strains, locus YNL222W, strain SSU72, hits give low values 0.938 | S. cerevisiae deletion strains, locus YNL307C, strain MCK1 (second series), hits give low values 0.847 | S. cerevisiae deletion strains, locus YOL078W, strain AVO1, hits give low values 0.898 | S. cerevisiae deletion strains, locus YOL136C, strain PFK27, hits give low values 0.846 | S. cerevisiae deletion strains, locus YOR061W, strain CKA2, hits give low values 0.925 | S. cerevisiae deletion strains, locus YOR329C, strain SCD5, hits give low values 0.933 | S. cerevisiae deletion strains, locus YPL031C, strain PHO85, hits give low values 0.687 | S. cerevisiae deletion strains, locus YPL209C, strain IPL1, hits give low values 0.919 | S. cerevisiae deletion strains, locus YPR025C, strain CCL1, hits give low values 0.92 | S. cerevisiae deletion strains, locus YPR106W, strain ISR1, hits give low values 0.919 | S. cerevisiae deletion strains, locus YPR111W, strain DBF20, hits give low values 0.902 | S. cerevisiae deletion strains, strain TSCII, hits give low values 0.88

OC(c1ccccc1)(c1ccccc1)c1ccncc1
inactive: [1] 1.05 | [2] 1 | [4] 1 | [5] 1.01 | [6] 0.991 | [7] 1.02 | [8] 0.997 | [9] 1.03 | [10] 1.02 | [11] 1.01 | [12] 0.984 | [13] 0.996 | [14] 1.03 | [15] 0.996 | [16] 1.19 | [17] 0.997 | [18] 1.04 | [19] 0.999 | [20] 1.03 | [21] 0.999 | [22] 1.02 | [23] 1.01 | [24] 1 | [25] 1.03 | [26] 1.09 | [27] 1.1 | [28] 1.14 | S. cerevisiae strains, strain wild type, hits give low values 1.01
